Compounds with a hit are over-represented: about 3.1% of the library has one in this group of screens.
TWEAK-Fn14 inh = blocks TWEAK-Fn14 interaction in a reporter cell assay. TWEAK-stimulated Fn14 reporter cells, luciferase luminescence, 8 h. inhibition, % at 10 µM. 360,000 compounds, 2% hits. AID 1159606; in the data active means inhibition above about 50%
TROY NFkB inh = TROY signaling inhibition | Q293 LMP1-TROYcd NF-kB luciferase reporter, 4 h | inhibition, % at 10 µM | 360,000 compounds, 0.98% hits | AID 1347056;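 active means compounds whose plate-normalised and pattern-corrected inhibition of the luciferase reporter signal at the single screening dose is 50% or more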
LMP1 NFkB inh = reduces LMP1-driven NF-kappaB luciferase signal; LMP1-induced NF-kappaB luciferase reporter cells, luminescence; 350,000 compounds, 0.69% hits; inhibition, % at 12.5 µM; in the data active means inhibition above about 41%
EWS-Fli inh = EWS/Fli transcriptional activity inhibition; A673 NR0B1-luciferase reporter, viability-normalised; 350,000 compounds, 0.67% hits; inhibition, % at 12.6 µM;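 active means mean inhibition of at least 50% after viability correction, with every replicate also passing that limit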;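 further: firefly luciferase signal divided by Alamar Blue viability fluorescence both relative to DMSO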
PAX8 inh HTS = lowers PAX8-driven luciferase in RMG-I cells | RMG-I TPO-luciferase reporter, SteadyGlo, 24 h | inhibition, % at 12.6 µM | 360,000 compounds, 1.2% hits | AID 652154;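 active means mean replicate inhibition at least 60% with every replicate also reaching 60%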;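 further: luciferase light reporting Pax8 driven TPO promoter activity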
LGR2 antag = inhibitors of bursicon-induced Drosophila LGR2 receptor cAMP signaling; HEK293 LGR2, CRE-luciferase, bursicon-stimulated, 4 h; inhibition, % at 9.99 µM; 380,000 compounds, 0.35% hits; AID 720647;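 active means drop in luminescence signal, shown as inhibition above about 50% in the replicate tests, limit read from the data, passing the limit was not always enough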;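 further: agonist challenge used bursicon conditioned medium at about half maximal strength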
A number is an active result; ! = not confirmed by another sample.

C/C=C/c1ccc2c(c1)O[C@H](CN(C)C(=O)NCCC)[C@@H](C)CN([C@H](C)CO)S2(=O)=O was read as EWS-Fli inh inactive, PAX8 inh HTS inactive and LGR2 antag inactive.
Cc1ccc(Sc2c(CO)c(-c3ccccc3)nn2C)cc1 was read as TWEAK-Fn14 inh inactive, TROY NFkB inh inactive, LMP1 NFkB inh inactive, EWS-Fli inh inactive, PAX8 inh HTS 66 and LGR2 antag inactive.
N#CC(C#N)c1ccnc2ccccc12 was read as TWEAK-Fn14 inh 59, TROY NFkB inh inactive, LMP1 NFkB inh 43, EWS-Fli inh inactive, PAX8 inh HTS inactive and LGR2 antag inactive.
For C[C@H](CO)N1C[C@H](C)[C@H](CN(C)S(=O)(=O)c2ccc(F)cc2)Oc2c(NC(=O)NC3CCCCC3)cccc2C1=O the results were EWS-Fli inh inactive and PAX8 inh HTS 62.
`COc1cc(C(=O)Oc2ccccc2/C=N/NC(=O)c2ccc(Cl)cc2)cc(OC)c1OC` gave TWEAK-Fn14 inh inactive, TROY NFkB inh inactive, LMP1 NFkB inh inactive, EWS-Fli inh inactive, PAX8 inh HTS inactive and LGR2 antag inactive.
For COc1ccccc1-c1ccccc1C1=CC(=O)CC(C)(C)C1=O the results were TWEAK-Fn14 inh inactive, TROY NFkB inh inactive, LMP1 NFkB inh 61.4, EWS-Fli inh inactive, PAX8 inh HTS inactive and LGR2 antag inactive.
C[C@H]1CN([C@@H](C)CO)C(=O)CCCn2cc(nn2)CO[C@@H]1CN(C)C(=O)Nc1ccc(-c2cccs2)cc1 was read as TWEAK-Fn14 inh inactive, TROY NFkB inh inactive, EWS-Fli inh inactive, PAX8 inh HTS inactive and LGR2 antag inactive.
Screening O=[N+]([O-])c1ccccc1N/N=C/c1ccccc1 returned TWEAK-Fn14 inh inactive, TROY NFkB inh inactive, LMP1 NFkB inh inactive, EWS-Fli inh inactive, PAX8 inh HTS inactive and LGR2 antag inactive.
Cc1ccc(S(=O)(=O)Nc2ccc3c(c2)CC(=O)N([C@H](C)CO)C[C@@H](C)[C@@H](CN(C)S(=O)(=O)c2ccc(Cl)cc2)O3)cc1 was read as EWS-Fli inh inactive, PAX8 inh HTS inactive and LGR2 antag inactive.
`CC1(C)CC(=O)c2sc(NC(=O)CCS(=O)(=O)c3ccccc3)nc2C1` gave TWEAK-Fn14 inh inactive, TROY NFkB inh inactive, LMP1 NFkB inh inactive, EWS-Fli inh inactive, PAX8 inh HTS 109 and LGR2 antag inactive.
Screening O=C(c1cc(C2CC2)nc2ccc(Br)cc12)N1N=C(C(F)F)CC1(O)C(F)F (stereo unspecified) returned TWEAK-Fn14 inh inactive, TROY NFkB inh 54, LMP1 NFkB inh inactive and PAX8 inh HTS inactive.
COc1ccc(C[C@@H]2OC3(C=CC(=O)C=C3)O[C@H]2Cc2ccc(OC)cc2)cc1 was read as TWEAK-Fn14 inh 106, TROY NFkB inh 85 and LMP1 NFkB inh 79.
O=C(CSc1ncccc1-c1nc2ccccc2[nH]1)NC1CC1 was read as TWEAK-Fn14 inh 53, TROY NFkB inh 55 and LMP1 NFkB inh inactive.
For O=C(NCc1cccs1)C1Cc2c(-c3ccc(Cl)cc3)ccnc2O1 (stereo unspecified) the results were TWEAK-Fn14 inh inactive, TROY NFkB inh inactive and EWS-Fli inh 70.
Screening CC(C)c1cn(CC[C@H]2CC[C@H](NC(=O)Nc3cc(Cl)cc(Cl)c3)[C@H](CO)O2)nn1 returned EWS-Fli inh inactive, PAX8 inh HTS inactive and LGR2 antag inactive.
For O=C(c1ccc2c(c1)OCO2)N1C[C@@H]2N[C@H](C1)C2c1ccc(-c2cccnc2)cc1 (stereo partly specified) the results were EWS-Fli inh 64!, PAX8 inh HTS inactive and LGR2 antag inactive.
For COc1ccc(S(=O)(=O)N(C)C[C@@H]2Oc3c(NS(=O)(=O)c4ccccc4)cccc3C(=O)N([C@H](C)CO)C[C@H]2C)cc1 the results were PAX8 inh HTS inactive.
For CC(C)NC(=O)N(C)C[C@@H]1Oc2ncc(C#CC3CC3)cc2C(=O)N([C@H](C)CO)C[C@H]1C the results were EWS-Fli inh inactive, PAX8 inh HTS inactive and LGR2 antag inactive.
For O=C(CSc1nnc(Nc2ccccc2)s1)Nc1cccc(S(=O)(=O)N2CCCCC2)c1 the results were TWEAK-Fn14 inh 51, TROY NFkB inh inactive, LMP1 NFkB inh inactive, EWS-Fli inh inactive, PAX8 inh HTS inactive and LGR2 antag inactive.
`CC(C)(C)C1C/C(=C/c2ccccn2)C(=O)/C(=C/c2ccccn2)C1` (stereo unspecified) gave TWEAK-Fn14 inh inactive, TROY NFkB inh inactive and LMP1 NFkB inh 86.
Screening COc1cccc(/C=N/Nc2ccc(S(=O)(=O)O)cc2)c1O returned TWEAK-Fn14 inh inactive, TROY NFkB inh inactive and LMP1 NFkB inh inactive.
Screening CC(C)NC(=O)N[C@H]1C=C[C@@H](CC(=O)NC2Cc3ccccc3C2)O[C@H]1CO returned LGR2 antag inactive.
`Cc1cccnc1NC(=O)C1CC(=O)N(c2ccc3c(c2)OCCO3)C1` (stereo unspecified) gave TWEAK-Fn14 inh inactive, TROY NFkB inh inactive, LMP1 NFkB inh inactive, EWS-Fli inh inactive and LGR2 antag inactive.
`O=C(Nc1nc2ccc(SC(F)F)cc2s1)c1ccc(NS(=O)(=O)c2ccc(F)c(F)c2)cc1` gave TWEAK-Fn14 inh 71.0, TROY NFkB inh 54.5, LMP1 NFkB inh inactive, EWS-Fli inh inactive, PAX8 inh HTS inactive and LGR2 antag inactive.
C[C@H](O)C#Cc1cnc2c(c1)C(=O)N([C@H](C)CO)C[C@@H](C)[C@H](CN(C)C(=O)c1ccccc1)O2 was read as EWS-Fli inh inactive and LGR2 antag inactive.
For CC(=O)N[C@@H]1CC[C@H](CC(=O)NCC2CCCCC2)O[C@@H]1CO the results were EWS-Fli inh inactive, PAX8 inh HTS inactive and LGR2 antag inactive.
Screening Brc1ccccc1CN1CCN(Cc2c[nH]c3ccccc23)CC1 returned EWS-Fli inh inactive, PAX8 inh HTS 63 and LGR2 antag inactive.
CCc1c(C2(O)CCCCC2)[nH]c2cc(C(F)(F)F)ccc12 was read as TWEAK-Fn14 inh inactive, TROY NFkB inh 51 and LMP1 NFkB inh inactive.

Bioassay records: PubChem BioAssay, several laboratories
